Laboratory results taken from PubChem BioAssay.
Structures can show the parent of a compound that is named as a salt. A number with no mark means an inactive call. Activity calls are given as the source filed them.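 Rule for the calls: active = at least 20% inhibition of 6-phosphogluconate dehydrogenase activity; inactive = the rest.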 Where a SMILES comes first, the peptide text is derived from it. [ ]: non-standard residue; d: D form. The star is where a group is joined. Tfa = O=C(C(F)(F)F)*; NHCH2CH2OH = OCCN*; For = O=C*

Molecular target: 6-phosphogluconate dehydrogenase, decarboxylating (Homo sapiens) (UniProt P52209)
Sequence (P52209 whole entry, looked up): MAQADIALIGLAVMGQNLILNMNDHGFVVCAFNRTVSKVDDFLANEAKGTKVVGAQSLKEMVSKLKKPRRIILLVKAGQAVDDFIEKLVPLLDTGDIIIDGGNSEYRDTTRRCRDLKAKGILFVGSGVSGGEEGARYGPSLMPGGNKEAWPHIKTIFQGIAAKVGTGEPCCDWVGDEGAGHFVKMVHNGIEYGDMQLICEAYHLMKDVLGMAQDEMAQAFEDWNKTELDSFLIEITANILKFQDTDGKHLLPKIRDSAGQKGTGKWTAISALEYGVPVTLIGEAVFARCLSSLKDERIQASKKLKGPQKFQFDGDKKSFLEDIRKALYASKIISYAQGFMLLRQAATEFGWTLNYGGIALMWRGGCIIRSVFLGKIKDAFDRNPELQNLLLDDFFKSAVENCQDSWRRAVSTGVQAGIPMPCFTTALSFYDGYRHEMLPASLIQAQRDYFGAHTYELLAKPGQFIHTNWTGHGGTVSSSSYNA
Test: inhibition of human phosphogluconate dehydrogenase – biochemical, recombinant enzyme, NADPH absorbance, primary screen (AID 1159550)
Conditions: recombinant 6PGD, NADPH absorbance 341 nm; at 10 µM; hits give high values

C=C1C(C)(C)[C@@]2(Cl)C(Cl)[C@]1(Cl)C(Cl)(Cl)C2(Cl)Cl (some centres undefined)
inhibition: 6.23%

O=c1c(O)cccc2c([C@H]3Oc4cc(O)cc(O)c4C[C@H]3O)cc(O)c(O)c12
inhibition: 3.21%

O=C(Oc1cc([C@H]2Oc3cc(O)cc(O)c3C[C@H]2O)cc2c([C@H]3Oc4cc(O)cc(O)c4C[C@H]3O)cc(O)c(OC(=O)c3cc(O)c(O)c(O)c3)c2c1=O)c1cc(O)c(O)c(O)c1
inhibition: -0.352%

CC1OC(OC2C(O)COC(OC3C(C)OC(OC4C(OC(=O)C56CCC(C)(C)CC5C5=CCC7C8(C)CCC(OC9OC(CO)C(O)C(O)C9O)C(C)(C)C8CCC7(C)C5(C)CC6O)OCC(O)C4O)C(O)C3O)C2O)C(O)C(O)C1O (centres undefined)
inhibition: -33.1%

CN1c2ccccc2C(=O)N2CCc3c([nH]c4ccc(O)cc34)[C@H]21
inhibition: 3.55%

COc1ccc(-c2c(OC)c3c(OC)c4c(cc3oc2=O)OC(C)(C)C=C4)cc1
inhibition: 5.26%

N[C@@H](Cc1cnc[nH]1)C(=O)Nc1ccc2ccccc2c1
inhibition: -4.42%

NC1(C(=O)O)CCC1
inhibition: 2.05%

CC(C)CC(NC(=O)CN)C(=O)NC(Cc1ccccc1)C(=O)O (stereo not drawn) (H-Gly-Leu-Phe-OH; configuration not given here)
inhibition: 6.11%

COc1ccc(-c2cc(=O)c3c(O)cc(O[C@H]4O[C@H](CO[C@@H]5O[C@@H](C)[C@H](O)[C@@H](O)[C@H]5O)[C@@H](O)[C@H](O)[C@H]4O)cc3o2)cc1
inhibition: 17.5%

Nc1nc2[nH]c(=O)c(=O)[nH]c2c(=O)[nH]1
inhibition: 13.8%

CC[C@H](C(=O)[C@@H](C)[C@@H](O)[C@H](C)[C@@H]1O[C@@H]([C@@H](CC)C(=O)O)[C@@H](C)C[C@@H]1C)[C@H]1O[C@]2(C=C[C@@H](O)[C@]3(CC[C@@](C)([C@H]4CC[C@](O)(CC)[C@H](C)O4)O3)O2)[C@H](C)C[C@@H]1C
inhibition: -15.5%

CC(C)C[C@@H](NC(=O)[C@H](C)NC(=O)CNC(=O)[C@@H](NC=O)C(C)C)C(=O)N[C@@H](C)C(=O)N[C@@H](C(=O)N[C@H](C(=O)N[C@H](C(=O)N[C@@H](Cc1c[nH]c2ccccc12)C(=O)N[C@H](CC(C)C)C(=O)N[C@@H](Cc1c[nH]c2ccccc12)C(=O)N[C@H](CC(C)C)C(=O)N[C@@H](Cc1c[nH]c2ccccc12)C(=O)N[C@H](CC(C)C)C(=O)N[C@@H](Cc1c[nH]c2ccccc12)C(=O)NCCO)C(C)C)C(C)C)C(C)C (For-VGA[dL]A[dV]VVW[dL]W[dL]W[dL]W-NHCH2CH2OH)
inhibition: 10.9%

Oc1cc(O)c2c(c1)O[C@H](c1cc(O)c(O)c(O)c1)[C@H](O)[C@H]2c1c(O)cc(O)c2c1O[C@H](c1cc(O)c(O)c(O)c1)[C@H](O)[C@H]2c1c(O)cc(O)c2c1O[C@H](c1cc(O)c(O)c(O)c1)[C@H](O)C2
inhibition: 11.5%

COc1ccc2c(c1)OC/C(=C/c1ccc(O)c(O)c1)C2=O
inhibition: 2.37%

COc1ccc(-c2coc3cc(O)ccc3c2=O)c(OC)c1O
inhibition: 1.46%

CC[C@@H](CC[C@@H](C)[C@H]1CC[C@H]2[C@@H]3CC=C4C[C@@H](O)CC[C@]4(C)[C@H]3CC[C@]12C)C(C)C
inhibition: 10.4%

COC(=O)C[C@H]1C(C)(C)C(=O)[C@@H]2CC3C4=CC(=O)O[C@@H](c5ccoc5)[C@]4(C)CC[C@@H]3[C@@]1(C)C2=O (some centres undefined)
inhibition: 12.7%

CC(C)C(N)C(=O)NC(Cc1c[nH]c2ccccc12)C(=O)O (centres undefined)
inhibition: 4.18%

COc1ccccc1-c1cc(=O)c2cccc(OC)c2o1
inhibition: 4.44%

CS(=O)(=O)CCCCN=C=S
inhibition: 1.33%

C[C@H](CCC(=O)O)[C@H]1CC[C@H]2[C@@H]3C[C@H](O)[C@@H]4C[C@H](O)CC[C@]4(C)[C@H]3CC[C@]12C
inhibition: 2.54%

COC(=O)[C@]1(C)CC[C@]2(C)CC[C@]3(C)C4=CCc5c(cc(OC(C)=O)c(OC(C)=O)c5C)[C@]4(C)CC[C@@]3(C)[C@@H]2C1
inhibition: 10.1%

C=C[C@@H]1CN2CC[C@@H]1C[C@@H]2[C@@H](O)c1ccnc2ccc(OC)cc12
inhibition: 8.78%

CC1OC(OC2C(Oc3cc(O)c4c(=O)cc(-c5ccc(O)cc5)oc4c3)OC(CO)C(O)C2O)C(O)C(O)C1O (centres undefined)
inhibition: -11.1%

C[C@H](CCC(=O)O)C1CC[C@H]2[C@@H]3CC[C@H]4C[C@H](O)CC[C@]4(C)[C@H]3C[C@H](O)[C@]12C (some centres undefined)
inhibition: -1.43%

C=CC(C1=CC(=O)C(OC)=C(OC)C1=O)c1ccccc1 (centres undefined)
inhibition: 3.55%

O=C(O)C=CC=Cc1ccccc1
inhibition: 8.52%

Nc1nc2c(ncn2[C@H]2C[C@H](O)[C@@H](CO)O2)c(=O)[nH]1
inhibition: -9.26%

CC(C)[C@H](NC(=O)[C@H](Cc1ccc(O)cc1)NC(=O)[C@@H](NC(=O)C(F)(F)F)C(C)C)C(=O)O (Tfa-Val-Tyr-Val-OH)
inhibition: -6.07%

CC(C)(OC(=O)c1ccccc1)[C@@H]1Cc2cc3ccc(=O)oc3cc2O1
inhibition: 20% (active)

COc1c(Cl)c(C)c2c(c1Cl)OC(=O)c1c(C)c(Cl)c(OC)c(Cl)c1O2
inhibition: -8.06%

CC(C)c1c(O)ccc2c1CCC1[C@@](C)(C(=O)O)CCC[C@]21C (some centres undefined)
inhibition: 17.5%

CC(=O)O[C@@H]1CC2C(C)(C)C(=O)[C@@H]3O[C@@H]3[C@]2(C)C2CC[C@]3(C)C(=CC(=O)O[C@H]3c3ccoc3)[C@@]21C (some centres undefined)
inhibition: 0.52%

COC(=O)c1cc(OC)c(=O)c2c(OC)c(OC)ccc2c1
inhibition: 7.65%

CC[C@@H](/C=C/[C@@H](C)[C@H]1CC[C@H]2[C@@H]3CC=C4C[C@@H](O)CC[C@]4(C)[C@H]3CC[C@]12C)C(C)C
inhibition: 15.3%

CC(=O)OC1CCC2(C)C(CC(OC(C)=O)C3(C)C2CCC2(C)C(c4ccoc4)OC(=O)C4OC423)C1(C)C (centres undefined)
inhibition: -7.87%

CC(C)=CCc1c(O)cc(C)oc1=O
inhibition: -5.39%

CC(=O)Oc1ccc2c(c1)CCC1C2CCC2(C)C(OC(C)=O)CCC12 (centres undefined)
inhibition: 3.64%

CC(C)C1COc2cc3oc(=O)ccc3cc2O1 (centres undefined)
inhibition: 3.83%

C=CCCCCCCCCCCC/C=C/C(O)COC(C)=O (centres undefined)
inhibition: -11.7%

CC(C)C[C@H](NC(=O)OCC1c2ccccc2-c2ccccc21)C(=O)O
inhibition: 2.94%

COc1cc(O)c(C(=O)/C=C/c2ccccc2)c(OC)c1
inhibition: -2.81%

COC1=CC(=O)C(O)=C/C1=C/C=C/c1ccccc1
inhibition: 4.47%
